Results from PubChem BioAssay AID652042 (Broad Institute, 2013).
In all, about 1,100 compounds went through this assay and about 350 (32%) were called active. Only a sample is shown. Measured potencies and affinities stand elsewhere. Values without a mark were called inactive. No rule for the calls is given here.

Test: CEM21 lymphoblast cell cytotoxicity, dose response, cytotoxicity control for viral fusion inhibitor project, CellTiter-Glo luminescence, cherry-picked (AID 652042)
Conditions: CEM21 cells viability, CellTiter-Glo ATP luminescence, 24 h; series mostly up to 35 µM; activity change, negative = cytotoxicity: at the top concentration

Structure (SMILES) | activity change, negative = cytotoxicity
CC(C)(C)c1ccc(-n2ncc3c2CCCC3NC(=O)CN2CCCC2=O)cc1 (stereo not given) | -8.24%
Cc1cc(C(=O)NC2CCCc3c2cnn3-c2ccc(C(C)(C)C)cc2)nn1C (stereo not given) | -25%
CCC12CN(S(=O)(=O)c3ccc(C)cc3)CC(CC)(CN(S(=O)(=O)c3ccc(C)cc3)C1)C2=O | -6.76%
O=C(C[C@@H]1C/C=C/CC[C@@H](Cc2ccc(F)cc2)C(=O)O[C@H](c2ccccc2)CNC1=O)NCCO | 2.11%
CC[C@@]12C(=O)N(c3ccc(C)cc3)C(=O)N1[C@H](c1ccc(OC)cc1)[C@@H]1C(=O)N(C(C)(C)C)C(=O)[C@@H]12 | 4.19%
O=C(c1ccc2ncsc2c1)N1CCN(c2nc3ccccc3s2)CC1 | -1.8%
Cc1cc(CSc2ccccc2)ccc1NC(=O)c1ccc(CN2CCOCC2)cc1 | -22.6%
CCCOc1ccc2ccccc2c1/C=N/n1cnnc1 | -10.6%
CS(=O)(=O)N1CCN(c2ccccc2NC(=O)C(c2ccccc2)c2ccccc2)CC1 | -6.99%
COC(=O)C[C@H]1C=C[C@H](NC(=O)c2ccccn2)[C@@H](CO)O1 | -6.35%
C[C@@H]1CNC(=O)c2c(C(=O)N3CCN(c4ccccc4)CC3)ncn21 | 4.32%
O=C(N(Cc1ccccc1)c1ccccn1)C12CC3CC(CC(C3)C1)C2 | -12.9%
CCNC1CCC(Nc2ccnc3cc(Cl)ccc23)CC1 (stereo not given) | -10.5%
O=C(Nc1cccc(F)c1)c1cc(S(=O)(=O)N2CCC(C(=O)O)CC2)ccc1F | 4.19%
CC(C)OCCCn1c(=S)[nH]c2ccc(N3CCOCC3)cc2c1=O | -6.55%
Cc1ccc(C(=O)CN2C(=O)c3ccccc3S2(=O)=O)cc1 | 2.43%
O=C(Nc1ccccc1N1CCN(C(=O)c2ccccc2)CC1)c1ccc(Br)o1 | -14.8%
CCOC(=O)c1cccc(NS(=O)(=O)c2ccc(NC(C)=O)cc2)c1 | -14.2%
O=C(c1ccc(S(=O)(=O)Nc2ccc(F)cc2)cc1)N1CCN(C(=O)c2ccco2)CC1 | -14.6%
COc1cc2c(c(OCC(=O)NC(C)C)c1)C(=O)O[C@@H](C)CCCC(=O)CCCCC2 | -11.1%
Nc1c(Cl)cc2c(c1Oc1ccccc1)C(=O)c1ccccc1C2=O | -9.65%
CN(Cc1cccs1)c1ncnc2sccc12 | -3.99%
C[C@H]1CN([C@@H](C)CO)C(=O)c2cccc(NC(=O)c3ccncc3)c2O[C@@H]1CN(C)C(=O)Nc1cccc2ccccc12 | -0.319%

Structure (SMILES) | activity change, negative = cytotoxicity
C[C@@H]1CN([C@H](C)CO)C(=O)c2cccc(NC(=O)c3ccncc3)c2O[C@@H]1CN(C)Cc1ccc(C(=O)O)cc1 | 10.9%
C[C@@H]1CN([C@H](C)CO)C(=O)c2cccc(NC(=O)c3ccncc3)c2O[C@H]1CN(C)CC1CCCCC1 | -4.35%
C[C@@H]1CN([C@H](C)CO)C(=O)c2cccc(NC(=O)C3CCCCC3)c2O[C@H]1CN(C)Cc1ccccc1 | -15.4%
CC(C)(C)c1ccc(-c2noc(CCC(N)=O)n2)cc1 | -3.94%
Cc1n[nH]c(C)c1S(=O)(=O)N(CC(=O)NC1CCCC1)c1ccc(C(C)C)cc1 | -9.43%
CCCN(CC(=O)Nc1ccccc1OC)C(=O)c1cccc(S(=O)(=O)NCc2ccccc2)c1 | -4.51%
CCOc1ccc(N(CC(=O)NCCSCc2ccc(Cl)cc2)S(C)(=O)=O)cc1 | -10.1%
COc1ccc(Cl)cc1NC(=O)CN(C1CCCCC1)S(C)(=O)=O | -3.12%
C#CCn1c(=O)c2c(ncn2C)n(C)c1=O | 5.78%
C=C1CCN([C@H](C(=O)OCc2cccc(C)c2)C(C)C)S(=O)(=O)c2ccccc21 | -17.6%
O=C(Nc1cc(Cl)cc(Cl)c1)C(c1ccccc1)N1CCCCC1 (stereo not given) | -16.6%
CCN1C(=O)[C@H]2[C@H]3CN=C(SCc4ccc(Cl)cc4)N3[C@@](CC)(C(=O)OC)[C@H]2C1=O | 0.196%
Cc1onc(-c2ccccc2)c1C(=O)OCCOc1cccc(Cl)c1 | -30.9%
CCn1c(C)cc(C(=O)CN2C(=O)c3ccccc3S2(=O)=O)c1C | -4.76%
O=C(Nc1cc2c3c(c1)CC(=O)N3CCC2)c1ccc(Cl)cc1 | -10.3%
CN(c1ccccc1)S(=O)(=O)c1ccc(Cl)c(C(=O)Nc2nc3ccccc3[nH]2)c1 | -10.4%
O=C(NCCCc1nc2ccccc2[nH]1)c1ccco1 | 7.11%
CCNC(=O)C[C@H]1CC[C@@H]2[C@@H](COc3ccc(NC(=O)Nc4cccc(OC)c4)cc3C(=O)N2C)O1 | -7.07%
Cc1[nH]c2ccccc2c1/C=N\NC(=O)c1ccccc1Cl | -0.294%
CCOc1cccc(N(C(=O)Cc2cccs2)C(C(=O)NC2CCCCC2)c2cccn2C)c1 (stereo not given) | -7.71%
COc1cccc(-c2noc(C3CCCN(S(=O)(=O)c4cccc(Cl)c4C)C3)n2)c1 (stereo not given) | -13.6%
Cc1ccc2c(c1)C(=C(C#N)C#N)CCN2 | -9.93%
COc1ccc(C(=O)CN2C(=O)c3ccccc3S2(=O)=O)cc1 | -4.85%

Structure (SMILES) | activity change, negative = cytotoxicity
COc1cc(/C=N/NS(=O)(=O)c2ccc(C)cc2)ccc1OCc1cccc(C(=O)O)c1 | 0.914%
CCOc1ccccc1CNc1ncnc2ccc(-c3c(C)noc3C)cc12 | -30.7%
COC(=O)C1(C(=O)OC)C[C@H](c2ccc(OC)cc2)N(Cc2ccccc2OC)[C@@H]1c1ccccc1 | -18.7%
CCCCn1c(CN(C)Cc2ccccc2)nc2c1c(=O)n(C)c(=O)n2C | -25.1%
CCCNC(=O)C[C@H]1C[C@H]2c3cc(NC(=O)CN(C)C)ccc3O[C@H]2[C@@H](CO)O1 | -3.17%
CC[C@@]1(C(=O)OC)N[C@H](CN(C)C(=O)Nc2ccc(C(F)(F)F)cc2)[C@@H]2C(=O)N(Cc3ccccc3)C(=O)[C@@H]21 | -12.2%
COC(=O)[C@]12CCCCC=C1N(Cc1ccco1)C(=O)[C@H](CC(=O)NCCc1ccccc1OC)C2 | -6.68%
Cn1c(=O)oc2cc(S(=O)(=O)NCc3ccncc3)ccc21 | -8.94%
OCCN1CCN(C(=S)c2ccc(-c3ccccc3)cc2)CC1 | -1.55%
CC1CCCN(C(=O)c2ccc(S(=O)(=O)N3CCC(c4nc5ccccc5s4)CC3)cc2)C1 (stereo not given) | -18.3%
Cn1cc(S(=O)(=O)N2CCOCC2)cc1C(=O)Nc1cccc(Cl)c1 | 0.651%
Cn1c(C(=O)N2CCN(c3nc4ccccc4s3)CC2)cc2sccc21 | -6.53%
CN(CC(=O)NCCc1ccc(S(N)(=O)=O)cc1)CC(=O)Nc1ccc(Cl)c(C(F)(F)F)c1 | -6.11%
CCN(C[C@H]1N[C@@](C)(C(=O)OC)[C@H]2C(=O)N(Cc3ccccc3)C(=O)[C@@H]12)C(=O)Nc1ccccc1 | 1.83%
Nc1ncn([C@H]2C[C@H](O)[C@@H](CO)O2)c(=O)n1 | -15.3%
CCc1cc2c(NCc3ccco3)ncnc2s1 | -10.4%
Nc1nc2c(ncn2[C@@H]2O[C@H](C(=O)NCC(c3ccccc3)c3ccccc3)[C@@H](O)[C@H]2O)c(=O)[nH]1 | 6.01%
COc1ccccc1-c1c(-c2ccc(O)cc2O)n[nH]c1C(F)(F)F | -5.87%
C=C1CCN([C@H](C(=O)OCc2ccc(C)cc2)C(C)C)S(=O)(=O)c2ccccc21 | -9.42%
COC(=O)[C@]1(C)N[C@H](CN(C)S(=O)(=O)c2ccc(-c3ccccc3)cc2)[C@@H]2C(=O)N(Cc3ccccc3)C(=O)[C@@H]21 | -2.53%
O=C(NCc1ccco1)c1ccc(Cn2c(=O)c3ccccc3n(Cc3ccc(Cl)cc3)c2=O)cc1 | 1.32%
COc1ccc(CCN(Cc2cccs2)S(=O)(=O)c2ccc(-n3cnnn3)cc2)cc1OC | -7.83%
Nc1c(S(=O)(=O)c2cccs2)c2nc3ccccc3nc2n1CCc1ccccc1 | 0.984% [at 16 µM]

Structure (SMILES) | activity change, negative = cytotoxicity
CCOC(=O)[C@@H]1[C@H]2COc3ccc(Br)cc3[C@@H]2N2C(=O)N(c3cccc(F)c3)C(=O)[C@@]12C | -9.37%
Cn1c(=O)c2c(nc(Oc3ccc4ccccc4c3)n2C)n(C)c1=O | -10.1%
COc1ccc(/C=C/c2nc(S(=O)(=O)c3ccccc3)c(NCCCN(C)C)o2)cc1OC | 3.14% [at 16 µM]
COc1cc(/C=N/O)ccc1OCc1ccc(C(=O)O)cc1 | 0.784%
O=C(Nc1cc(Cl)cc(Cl)c1)C1CCC(=O)N1Cc1ccccc1Cl (stereo not given) | -8.05%
CCCNC(=O)N1[C@H](C#N)[C@H](c2ccc(-c3cccc(OC)c3)cc2)[C@@H]1CO | -20.5%
CN(C)C(=O)CCC(=O)N1CCCC(C(=O)c2ccc3c4c(cccc24)CC3)C1 (stereo not given) | -13.2%
O=C(C[C@H]1C[C@H]2c3cc(NC(=O)NC4CCCC4)ccc3O[C@H]2[C@@H](CO)O1)NC1CCCCC1 | -5.11% [at 30 µM]
COC(=O)[C@@]12CCCN1[C@H](c1ccc(-c3ccc(F)cc3)c(OC)c1)[C@H]1C(=O)N(C)C(=O)[C@H]12 | -14.3%
O=C(c1ccccc1)N1CCN(c2ncnc3sc4c(c23)CCC4)CC1 | -10.8%
CCN(Cc1nc2cc(Cl)ccc2c(=O)[nH]1)C(=O)c1cc(C2CC2)nn1-c1ccccc1 | -11%
Cc1cc(C)c(CN2CCN(C(=O)Cn3cnc4c(NCc5ccccc5)ncnc43)CC2)c(C)c1 | -20.7%
O=C(Cn1ncc2c(=O)oc3ccccc3c21)N1CCC(N2CCCCC2)CC1 | 8.1%
CCOC(=O)C1CCN(C(=O)c2ccc3c(c2)C(=O)N(c2ccccc2C)C3=O)CC1 | 0.54%
COc1ccccc1[C@@H]1C(c2ccc(F)cc2)=NN(c2ccccc2)[C@H]1C(=O)N1CCOC1=O | -13.4%
COc1ccccc1CN1C(=O)CN(C2CCCCCC2)C(=O)C1c1ccc(F)cc1 (stereo not given) | -12.1%
CCN(C1CCCCC1)S(=O)(=O)c1ccc(S(=O)(=O)NCc2ccncc2)cc1 | -5.76%
CC[C@@]12C(=O)N(c3ccccc3)C(=O)N1[C@H](c1ccc(OC)cc1)[C@@H]1C(=O)N(C(C)(C)C)C(=O)[C@@H]12 | -3.88%
Cc1nc2sccn2c1-c1csc(NCc2ccccc2)n1 | -22.7%
O=C(CN(Cc1ccccc1F)S(=O)(=O)c1ccc(Cl)cc1)NCCC1=CCCCC1 | -7.05%
O=C(CN(Cc1ccccc1)S(=O)(=O)c1ccc(F)cc1)NCCC1=CCCCC1 | -20.4%
